Where “and” joins values, the source holds several entries; their conditions need not be identical. Equal entries are not always repeated. ± gives the standard deviation of the averaged measurements.

Holding throughout (conditions): concentration: 10 µM; 24 h
Assay [1] relates to HCC1569. Put plainly: cell number relative to DMSO (% of DMSO); higher = more cells (less growth inhibition / toxicity). The method, boiled down: (§1)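 HCC1569 and TDF cells were seeded at 800 per well in 384-well plates in RPMI with 10% FBS and treated with compounds at 10 µM for 24 h at 37 °C, in triplicate. After fixation in 3.7% formaldehyde, cells were stained with a rabbit anti-H1.0 antibody, an AlexaFluor 647 secondary and DAPI, and six fields per well were imaged at ×10. H1.0 nuclear intensity or cell number is given as percent of the plate control, using the median of replicates, with HCC1569 values smoothed for positional effects.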

In assay [2] the test system is TDF. Described as above. The method, boiled down:
as §1

The test system of assay [3] is HCC1569. In words: H1.0 immunofluorescence intensity relative to DMSO (% of DMSO); higher = stronger H1.0 induction, active = 140 or more. The method, boiled down:
as §1

The test system of assay [4] is TDF. Put plainly: H1.0 immunofluorescence intensity relative to DMSO (% of DMSO); higher = stronger H1.0 induction, active = 120 or more. In outline: as §1
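Throughout, for H1.0 immunofluorescence intensity relative to DMSO: TDF is a line of transformed human dermal fibroblasts of mesenchymal origin.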
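Throughout, for cell number relative to DMSO: TDF denotes transformed human dermal fibroblasts of mesenchymal origin.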

In the case of `Cc1[nH]nc2ccc(-c3cncc(OCC(N)Cc4ccccc4)c3)cc12` (configuration not stated), the cell number with HCC1569 [1] is 58.8; in the assay on TDF [2], 2.19. For the same molecule, the H1.0 immunofluorescence intensity in the assay with HCC1569 [3] was 92 (inactive).
As to `Cc1ccc([N+](=O)[O-])cc1S(=O)(=O)N(C)N=Cc1cnc2ccc(Br)cn12.Cl.O.O` [PI 3-Ka Inhibitor VIII], the cell number was found to be 45.7 in the assay with HCC1569 [1] and 4.97 in the assay on TDF [2]. Moreover, the H1.0 immunofluorescence intensity in the assay on HCC1569 [3] was 125 (inactive).
`CC(=O)C1(O)Cc2c(O)c3c(c(O)c2C(OC2CC(N)C(O)C(C)O2)C1)C(=O)c1ccccc1C3=O` (configuration not stated) [Idarubicin]: the cell number in the assay on HCC1569 [1] was determined as 49.1 ± 12; in the assay on TDF [2], 5.14 ± 3. Also, in the assay on HCC1569 [3], the H1.0 immunofluorescence intensity is 584 (active).
In the same order, the values of `CCN(CC)CCCC(C)Nc1cc(/C=C/c2ccccc2Cl)nc2cc(Cl)ccc12` (configuration not stated) are 6.31, 1.01 and 102 (inactive).
On the same counts, the results for `C=CC(=O)N1C/C(=C\c2ccc([N+](=O)[O-])cc2)C(=O)/C(=C/c2ccc([N+](=O)[O-])cc2)C1` [1-acryloyl-3,5-bis((E)-4-nitrobenzylidene)piperidin-4-one] are 17.5, 0.39 and 145 (active).
As to `c1cc(-c2cnn3cc(-c4ccc(N5CCNCC5)cc4)cnc23)c2cccnc2c1`, the results for the cell number in the assay on HCC1569 [1] and with TDF [2] were 22.7 and 0.96, respectively. In addition, in the assay with HCC1569 [3], the H1.0 immunofluorescence intensity is 100 (inactive).
For `O=C(O)C1=CC(O)C(O)C(O)C1` (configuration not stated) [Shikimic acid], the H1.0 immunofluorescence intensity in the assay on TDF [4] was 97.5 (inactive); in the assay with HCC1569 [3] it was 100 (inactive).
As for `O=C(c1ccc(Nc2nccc(-c3cc4ccccc4s3)n2)cc1)N1CCC(N2CCCC2)CC1`, the cell number in the assay with HCC1569 [1] turned out to be 61.6; in the assay with TDF [2], 3.45. Besides, in the assay with HCC1569 [3], the H1.0 immunofluorescence intensity was 174 (active).
Turning to `CN(C)c1ccc(C=C2C(=O)Nc3ccccc32)cc1`, the cell number in the assay with HCC1569 [1] is 95.9 and 109 and 98.8; with TDF [2] it was 86.6 and 102 and 98.2. For the same molecule, the H1.0 immunofluorescence intensity in the assay on TDF [4] is 97 (inactive) and 108 (inactive) and 101 (inactive); with HCC1569 [3] it was 114 (inactive) and 102 (inactive) and 125 (inactive).

Values taken from the supplement of paper PMC7156485.
